Measurements reported in PubChem BioAssay (NCI).
Compounds without any hit were thinned out: in the full panel of roughly 83,000, 20% have a hit.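 Note: values are percent growth. 100 is the growth of untreated cells, values between 100 and 0 indicate rising inhibition; between -100 and 0 indicates cell death.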 A number with no mark means an inactive call. Active and inactive are the calls of the source. The calls were made as follows: active = growth percent below 10; inactive = the rest.

These compounds were tested on HL-60(TB) leukemia (assay: NCI-60 one-dose screen, 48 h (100 = growth as untreated, 0 = no growth, -100 = all killed)). Conditions: 10 µM unless noted.

| SMILES | growth |
| --- | --- |
| C=C1C(=O)O[C@H]2[C@H]1CC/C(COC(=O)NCc1ccc(Cn3c(=O)sn(CCCCC)c3=O)cc1)=C\CC[C@@]1(C)O[C@@H]21 | -40.4% (active) |
| Cc1ccc(S(=O)(=O)NNC(=O)/C(=C\c2ccc(Cl)cc2)c2nc3ccccc3s2)cc1 | 89.7% |
| CC(=O)OC1Oc2ccccc2-c2oc(=O)c(-c3ccc(F)cc3)cc21 (centres undefined) | 97.3% |
| C=C(CN1CCN(c2cccc(C(F)(F)F)n2)CC1)c1ccc(C(=O)Nc2ccccc2N)cc1 | -27.4% (active) |
| O=C(OCc1ccc2c(Cl)cc(Cl)c(O)c2n1)N1CCN(C(=O)c2cc3ccccc3[nH]2)CC1 | 31% |
| C[C@]12CC[C@@H]3c4ccc(O)cc4CC[C@H]3[C@@H]1CC[C@@H]2NS(=O)(=O)c1cccc(Br)c1 | 35.2% |
| O=C(NS(=O)(=O)c1ccc2ccccc2c1)n1cc(-c2ccncc2)c(-c2ccc(Cl)c(O)c2)n1 | 43.3% |
| O=C1C=C(OCC=C(Cl)Cl)C(=O)c2ccccc21 | -1.08% (active) |
| COc1cccc2c1C(=O)c1c(O)c3c(c(O)c1C2=O)C[C@@](O)(/C(C)=N/NC(=O)c1cccc([N+](=O)[O-])c1)C[C@@H]3OC1CC(N)C(O)C(C)O1 (some centres undefined) | -45.1% (active) |
| CCOC(=O)c1ccc2c(c1)c1c(C)c3ccncc3c(C)c1n2C | 3.93% (active) |
| O=C(NC(CSSCC(NC(=O)c1ccccc1)C(=O)O)C(=O)O)c1ccccc1 (centres undefined) | 60.7% |
| OC(c1cccc(C(F)(F)F)c1)c1cnccc1NC1CCCCC1 (centres undefined) | 45.3% |
| O=C1NC(=C(Cl)Cl)/C(=N/S(=O)(=O)NCCc2c[nH]c3ccccc23)N1 | 50.2% |
| O=C(NCCCCCCNC(=O)OCc1ccc2c(Cl)cc(Cl)c(O)c2n1)OCc1ccc2c(Cl)cc(Cl)c(O)c2n1 | -46.2% (active) |
| Cn1cc(-c2csc(-c3cn(C)c4ncccc34)n2)c2cc(F)cnc21 | 86.4% |
| NC(=O)c1cnc(Nc2cccc(N)c2)nc1NCCCNC(=O)C1CCC1 | 55.2% |
| COc1ccc2nccc(/C=C/c3ccnc4ccc(OC)cc34)c2c1 | 63.5% |
| CC(C)C1=NOC(=O)C1=Cc1cn(-c2ccccc2)nc1-c1ccc(Br)cc1 | -28.8% (active) |
| COc1ccccc1N1CCCCC1 | 101% |
| COc1cc(-c2cc(-c3ccc(C)cc3)nc3nc(N)[nH]c(=O)c23)ccc1Oc1ccnc2cc(Cl)ccc12 | 56.2% |

| SMILES | growth |
| --- | --- |
| Cc1cc(N(CCCNc2ccnc3cc(Cl)ccc23)Cc2ccco2)nc(Cl)n1 | 17.5% |
| O=C(Nc1ccc(Oc2ccc(F)cc2)c(Cl)c1)c1cccnn1 | 56.3% |
| CCCc1cc(=O)oc2c3c(c4c(c12)OC(C)(C)CC4)OC(C)[C@H](C)[C@@H]3O (some centres undefined) | 109% |
| CCOC(=O)/C=C/c1c(C)[nH]c(=O)[nH]c1=O | 75.3% |
| CCCCNP1(NCCCC)=NP(NCCCC)(NCCCC)=NP(NCCCC)(NCCCC)=NP(NCCCC)(NCCCC)=N1 | -59.3% (active) |
| CC(=O)c1c[nH]c2ccccc12 | 114% |
| CN(C)c1ccc(/C=C\c2ccnc3ccccc23)cc1 | 26.1% |
| COc1ccc(-n2cc(-c3ccccc3)c3c(SCC(=O)N/N=C/c4ccc([N+](=O)[O-])cc4)ncnc32)cc1 | 103% |
| Nc1cc(C(=O)O)[nH]c(=S)n1 | 123% |
| COc1cc(C2CC(c3c(C)[n+]([O-])c4ccccc4[n+]3[O-])=NN2)cc(OC)c1OC (centres undefined) | 97.8% |
| Cc1ncc(C(=O)Nc2ccc(CN3CCN(C)CC3)c(C(F)(F)F)c2)cc1C#Cc1cnc(N)c2ncccc12 | 6.76% (active) |
| COc1cc2nc3cc([N+](=O)[O-])ccc3c(NCCCNCCO)c2cc1OC | -25.3% (active) |
| O=C(O)c1ccc2cccnc2c1O | -20.5% (active) |
| CCOC(=O)c1ccc(C(=N)N)cc1 | 103% |
| C/C=C/C(N)=O | 107% |
| O=C1C(Cl)=C(Nc2ccc(S(=O)(=O)c3ccc(NC4=C(Cl)C(=O)c5ccccc5C4=O)cc3)cc2)C(=O)c2ccccc21 | 32.7% |
| COc1ccc(C(=O)/C=C/Nc2cc(-c3ccccc3)nn2-c2ccccc2)cc1 | 93.2% |
| O=C1CC[C@H](c2ccc(O)c3c2C(=O)[C@@H]2O[C@@H]2C3=O)c2cccc(O)c21 | -20.5% (active) |
| COc1ccc(C2CC(c3ccc(Cl)cc3)=NN2/C=C2\SC(=S)N(NC(=O)Cc3ccccc3Nc3c(Cl)cccc3Cl)C2=O)cc1 (centres undefined) | 64.7% |
